Laboratory results reported in PubChem BioAssay AID1159580 (chemical genetic matrix, 2015).
Values joined by “and” are separate entries in the source; they are usually repeats but may differ in a detail not shown here. Equal values may be shown once. Screen size: about 5,500 compounds; about 2,000 (36%) were called active. Not shown: some 18% with an inconclusive outcome. Rule as the data show it: active = normalized growth mostly below about 0.91 (no sharp cut-off); inconclusive = no clear call, values can overlap the other calls; inactive = mostly above about 0.92. Some of the results follow.

Experiment: chemical genetic growth profiling, strain panel (AID 1159580);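 also: tested at 20 µM; growth read once vehicle control cultures reached saturation at 30 °C; 1 = growth at the plate median or of vehicle wells; lower values mean less growth of the strain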
Conditions: growth OD

Measured: normalized growth

NCCCCC(=O)O
inactive: S. cerevisiae deletion strains, locus YKL009W, strain mrt4, hits give low values 1.01 | S. cerevisiae deletion strains, locus YKL068W, hits give low values 1 | S. cerevisiae deletion strains, locus YKL085W, strain MDH1 (second series), hits give low values 1.04 | S. cerevisiae deletion strains, locus YKL085W, strain MDH1, hits give low values 1.04 | S. cerevisiae deletion strains, locus YKL160W, strain elf1, hits give low values 1.03 | S. cerevisiae deletion strains, locus YKL190W, strain CNB1, hits give low values 1.02 | S. cerevisiae deletion strains, locus YKR001C, strain vps1, hits give low values 0.996 | S. cerevisiae deletion strains, locus YKR026C, strain gcn3, hits give low values 1.02 | S. cerevisiae deletion strains, locus YKR091W, strain srl3, hits give low values 1.02 | S. cerevisiae deletion strains, locus YLL001W, strain dnm1, hits give low values 1.01 | S. cerevisiae deletion strains, locus YLL026W, hits give low values 1.01 | S. cerevisiae deletion strains, locus YLL041C, strain sdh2, hits give low values 1.01 | S. cerevisiae deletion strains, locus YLR027C, strain aat2, hits give low values 1.02 | S. cerevisiae deletion strains, locus YLR039C, strain RIC1, hits give low values 1.06 | S. cerevisiae deletion strains, locus YLR058C, strain SHM2, hits give low values 1.03 | S. cerevisiae deletion strains, locus YLR102C, strain apc9, hits give low values 0.999 | S. cerevisiae deletion strains, locus YLR113W, strain HOG1, hits give low values 1 | S. cerevisiae deletion strains, locus YLR221C, strain rsa3, hits give low values 1 | S. cerevisiae deletion strains, locus YLR258W, strain gsy2, hits give low values 1.02 | S. cerevisiae deletion strains, locus YLR262C, strain YPT6 (second series), hits give low values 1.03 | S. cerevisiae deletion strains, locus YLR262C, strain YPT6, hits give low values 1.09 | S. cerevisiae deletion strains, locus YLR268W, strain sec22, hits give low values 1 | S. cerevisiae deletion strains, locus YLR320W, strain mms22, hits give low values 1.03 | S. cerevisiae deletion strains, locus YLR330W, strain CHS5, hits give low values 1.02 | S. cerevisiae deletion strains, locus YLR342W, strain FKS1 (second series), hits give low values 1.01 | S. cerevisiae deletion strains, locus YLR342W, strain FKS1, hits give low values 1.02 | S. cerevisiae deletion strains, locus YLR357W, strain rsc2, hits give low values 1.04 | S. cerevisiae deletion strains, locus YLR370C, strain arc18, hits give low values 1.02 | S. cerevisiae deletion strains, locus YLR371W, strain rom2, hits give low values 0.995 | S. cerevisiae deletion strains, locus YLR384C, strain iki3, hits give low values 1.03 | S. cerevisiae deletion strains, locus YLR418C, strain cdc73, hits give low values 1.02 | S. cerevisiae deletion strains, locus YML016C, strain PPZ1, hits give low values 1.03 | S. cerevisiae deletion strains, locus YML032C, strain rad52, hits give low values 0.979 | S. cerevisiae deletion strains, locus YML120C, strain ndi1, hits give low values 1.01 | S. cerevisiae deletion strains, locus YML124C, strain tub3, hits give low values 0.987 | S. cerevisiae deletion strains, locus YMR058W, strain fet3, hits give low values 1.02 | S. cerevisiae deletion strains, locus YMR078C, strain ctf18, hits give low values 0.983 | S. cerevisiae deletion strains, locus YMR125W, strain sto1, hits give low values 1 | S. cerevisiae deletion strains, locus YMR129W, hits give low values 1.02 | S. cerevisiae deletion strains, locus YMR205C, strain PFK2, hits give low values 1.03 | S. cerevisiae deletion strains, locus YMR223W, strain ubp8, hits give low values 0.976 | S. cerevisiae deletion strains, locus YMR231W, strain pep5, hits give low values 1.01 | S. cerevisiae deletion strains, locus YMR263W, strain SAP30, hits give low values 1.03 | S. cerevisiae deletion strains, locus YMR307W, strain GAS1, hits give low values 1.04 | S. cerevisiae deletion strains, locus YNL067W, strain RPL9B, hits give low values 1.04 | S. cerevisiae deletion strains, locus YNL071W, strain lat1, hits give low values 1.01 | S. cerevisiae deletion strains, locus YNL128W, strain TEP1, hits give low values 1.02 and 1.01 | S. cerevisiae deletion strains, locus YNL153C, strain GIM3, hits give low values 1.02 | S. cerevisiae deletion strains, locus YNL175C, strain NOP13, hits give low values 1.03 | S. cerevisiae deletion strains, locus YNL183C, strain NPR1, hits give low values 0.894 | S. cerevisiae deletion strains, locus YNL197C, strain WHI3, hits give low values 1.01 | S. cerevisiae deletion strains, locus YNL209W, strain ssb2, hits give low values 1.02 | S. cerevisiae deletion strains, locus YNL224C, strain SQS1, hits give low values 1 | S. cerevisiae deletion strains, locus YNL233W, strain BNI4, hits give low values 1.03 | S. cerevisiae deletion strains, locus YNL248C, strain rpa49, hits give low values 1.01 | S. cerevisiae deletion strains, locus YNL250W, strain rad50, hits give low values 1 | S. cerevisiae deletion strains, locus YNL271C, strain bni1, hits give low values 0.99 | S. cerevisiae deletion strains, locus YNL298W, strain CLA4, hits give low values 0.99 | S. cerevisiae deletion strains, locus YNL307C, strain MCK1, hits give low values 0.987 | S. cerevisiae deletion strains, locus YNL322C, strain KRE1 (second series), hits give low values 1.02 | S. cerevisiae deletion strains, locus YNL322C, strain KRE1, hits give low values 1.02 | S. cerevisiae deletion strains, locus YNR049C, strain mso1, hits give low values 1.01 | S. cerevisiae deletion strains, locus YNR052C, strain pop2, hits give low values 0.993 | S. cerevisiae deletion strains, locus YOL006C, strain TOP1, hits give low values 1.08 | S. cerevisiae deletion strains, locus YOL012C, strain htz1 0.929 | S. cerevisiae deletion strains, locus YOL147C, strain pex11, hits give low values 0.99 | S. cerevisiae deletion strains, locus YOR001W, strain rrp6, hits give low values 1.03 | S. cerevisiae deletion strains, locus YOR061W, strain CKA2, hits give low values 1.02 | S. cerevisiae deletion strains, locus YOR069W, strain VPS5, hits give low values 1.01 | S. cerevisiae deletion strains, locus YOR070C, strain gyp1, hits give low values 1.02 | S. cerevisiae deletion strains, locus YOR080W, strain dia2, hits give low values 1.02 | S. cerevisiae deletion strains, locus YOR083W, strain WHI5 (second series), hits give low values 1.05 | S. cerevisiae deletion strains, locus YOR083W, strain WHI5, hits give low values 1.02 | S. cerevisiae deletion strains, locus YOR106W, strain vam3, hits give low values 1.02 | S. cerevisiae deletion strains, locus YOR136W, strain idh2, hits give low values 0.982 | S. cerevisiae deletion strains, locus YOR144C, strain elg1, hits give low values 0.999 | S. cerevisiae deletion strains, locus YOR184W, strain ser1, hits give low values 0.984 | S. cerevisiae deletion strains, locus YOR231W, strain MKK1, hits give low values 0.988 | S. cerevisiae deletion strains, locus YOR265W, strain rbl2, hits give low values 1.02 | S. cerevisiae deletion strains, locus YOR270C, strain vph1, hits give low values 1.05 | S. cerevisiae deletion strains, locus YOR290C, strain snf2, hits give low values 1.01 | S. cerevisiae deletion strains, locus YOR316C, strain cot1, hits give low values 0.992 | S. cerevisiae deletion strains, locus YPL051W, strain arl3, hits give low values 1.01 | S. cerevisiae deletion strains, locus YPL055C, strain LGE1, hits give low values 1.05 and 0.99 | S. cerevisiae deletion strains, locus YPL078C, strain atp4, hits give low values 1.03 | S. cerevisiae deletion strains, locus YPL106C, strain sse1, hits give low values 1.03 | S. cerevisiae deletion strains, locus YPL240C, strain hsp82, hits give low values 1.01 | S. cerevisiae deletion strains, locus YPL241C, strain CIN2, hits give low values 0.963 | S. cerevisiae deletion strains, locus YPL256C, strain CLN2, hits give low values 0.965 | S. cerevisiae deletion strains, locus YPR119W, strain clb2, hits give low values 0.989 | S. cerevisiae deletion strains, locus YPR141C, strain kar3, hits give low values 0.98 | S. cerevisiae deletion strains, locus YPR163C, strain tif3, hits give low values 0.982 | S. cerevisiae deletion strains, locus YPR167C, strain met16, hits give low values 0.989 | S. cerevisiae deletion strains, strain wtn01, hits give low values 1 | S. cerevisiae strains, strain wild type, hits give low values 1.01
